Screening results deposited in PubChem BioAssay by several laboratories.
Most compounds without a hit are left out; they make up all but 3.1% or so of the library.
Neddylation inh: blocks human cullin neddylation; P61081+Q13564; TR-FRET cullin neddylation, biochemical; calls only at 25 µM; 0.58% of 360,000 active; AID 651699; in the data active = inhibition above about 36%
Target sequence (P61081 whole entry, looked up): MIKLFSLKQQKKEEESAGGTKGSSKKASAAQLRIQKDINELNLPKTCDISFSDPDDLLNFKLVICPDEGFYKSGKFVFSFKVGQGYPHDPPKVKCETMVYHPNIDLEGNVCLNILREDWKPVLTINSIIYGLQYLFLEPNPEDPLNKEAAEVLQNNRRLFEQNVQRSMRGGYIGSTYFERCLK
Target sequence (Q13564 whole entry, looked up): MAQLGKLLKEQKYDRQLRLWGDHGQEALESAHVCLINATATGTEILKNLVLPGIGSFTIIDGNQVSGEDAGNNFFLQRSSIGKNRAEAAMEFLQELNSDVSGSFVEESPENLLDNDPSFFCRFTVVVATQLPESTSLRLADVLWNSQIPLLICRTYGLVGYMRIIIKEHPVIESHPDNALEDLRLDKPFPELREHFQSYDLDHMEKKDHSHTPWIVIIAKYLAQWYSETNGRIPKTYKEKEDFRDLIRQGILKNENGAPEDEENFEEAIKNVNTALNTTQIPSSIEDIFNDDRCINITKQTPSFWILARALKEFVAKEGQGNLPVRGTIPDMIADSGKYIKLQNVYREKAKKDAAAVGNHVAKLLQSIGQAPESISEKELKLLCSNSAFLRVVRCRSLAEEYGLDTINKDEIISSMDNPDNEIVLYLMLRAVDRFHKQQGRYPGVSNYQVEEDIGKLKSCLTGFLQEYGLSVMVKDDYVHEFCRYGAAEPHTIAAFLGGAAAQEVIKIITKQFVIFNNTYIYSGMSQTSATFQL
Rin1 Abl inh: inhibitors of human Rin1-Abl protein interaction; AID 588664; P00519+Q13671; inhibition, % at 7.35 µM; TR-FRET Rin1/Abl binding, biochemical; 0.4% of 360,000 active; in the data active = inhibition above about 5%, passing the limit was not always enough
LEDGF integ inh: blocks HIV-1 LEDGF/p75-dependent DNA integration; AID 743269; inhibition, % at 3.7 µM; 0.64% of 370,000 active; TR-FRET IN-LEDGF/p75 DNA integration, Eu/Cy5;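 active = inhibition above the screen-wide mean plus 3 SD, cut at about 13% in these data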;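 also: signal is the Cy5 over europium emission ratio at 671 and 618 nm; 0% = plate median of compound wells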
proKLK7 act: activates the human kallikrein-7 zymogen; 0.9% of 370,000 active; purified proKLK7, EDANS-DABCYL substrate fluorescence; 100% is mature enzyme control, 0% vehicle; activation, % at 7 µM; AID 652039;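 active = activation above the mean of all tested compounds plus 3 SD, computed per campaign excluding outliers beyond control limits, cut at about 13% in these data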
UHRF1 MBD2 ctr: UHRF1 methyl-DNA binding inhibition | 0.75% of 370,000 active | UHRF1 binding to methylated oligo, TR-FRET | Q96T88 | inhibition, % at 4.4 µM; in the data active = inhibition above about 21%;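 also: UHRF1 SRA domain binding a hemimethylated CpG hairpin DNA probe; 0% = median of test compound wells and 100% = reference inhibitor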
MBD2 inh: inhibitors of human MBD2 binding to methylated oligonucleotide; Q9UBB5; TR-FRET; inhibition, % at 4.4 µM; 0.31% of 370,000 active; in the data active = inhibition above about 13%
Rin1-Abl confirm: Rin1-Abl interaction inhibition confirmation; shares compounds with Rin1 Abl inh; TR-FRET Rin1-Abl binding, purified proteins; inhibition, % at 7.35 µM; 49% of 1,300 active; AID 602124; in the data active = inhibition above about 6.5%
GFP quench-1: counter-screen for Rin1-Abl inhibitors: GFP fluorescence quenchers; inhibitors/quenchers counterscreen; inhibition, % at 6.75 µM; 8.5% of 1,300 active; shares compounds with Rin1 Abl inh; in the data active = inhibition above about 6.5%;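 also: ABL1-eGFP fusion protein alone without its partner RIN1-SBP; 0% = protein with vehicle and 100% = wells lacking protein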
GFP quench dose: GFP fluorescence interference dose response; shares compounds with Rin1 Abl inh; GFP fluorescence interference/quenching counterscreen; IC50, µM; 230 tested, under 10 active; AID 602182;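 also: ABL1-eGFP fusion protein alone without its RIN1 binding partner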
GFP quench-2: GFP quenching artifact for Rin1-Abl inhibitor hits; GFP fluorescence quenching counterscreen, biochemical; AID 602397; shares compounds with Rin1 Abl inh; 25 tested, under 10 active; IC50, µM
The depositor's hits bear a star; i = inactive; / = not tested or not shown; ! = not active in a repeat. Unless noted, no rule for the calls is given here.

SMILES	Neddylation inh	Rin1 Abl inh	LEDGF integ inh	proKLK7 act	UHRF1 MBD2 ctr	MBD2 inh	Rin1-Abl confirm	GFP quench-1	others
CC1(Cc2ccc(OC(F)(F)F)cc2)C(=O)Nc2ccc(OC(F)(F)F)cc21 (stereo not drawn)	i	7.4*	-2	0	-1	-3	-2	-1
CCCNC(=O)c1c(N)n(-c2cccc(OC)c2)c2nc3ccccc3nc12	/	-4	5	-40	-7	-5	/	/
O=C(N/N=C/c1ccc(O)c(Br)c1)c1cc2c(ccc3ccccc32)o1	/	-2	2	0	1	0	/	/
COc1ccc(CNS(=O)(=O)/C=C/c2cc(C)ccc2CNC(=O)OC(C)(C)C)cc1	/	/	4	0	-2	-5	/	/
COC(=O)c1cccc(NC(=O)c2ccc[n+]([O-])c2)c1	i	17*	9	0	-1	-1	23*	1	GFP quench dose=>67
CCCCN(Cc1cc2cccc(C)c2[nH]c1=O)S(C)(=O)=O	i	-4	-3	0	0	-4	/	/
COc1ccc(Br)cc1S(=O)(=O)NCc1ccccc1	i	-2	2	0	-3	2	/	/
CN1CCN(Cc2oc(CO)cc(=O)c2O)CC1	i	12*	5	0	-3	-2	-1	-1
CC(C)CNC(=O)C(=O)NC1CCCC1	i	-1	3	0	21*	5	/	/
CNc1ncnc2c1ncn2[C@H]1CN(Cc2ccc(-c3ccccc3)cc2)C[C@@H](CO)O1	i	9.7*	0	1	0	1	13*	-2
O=C(O)CC1(CC(=O)Nc2cccc(C(=O)O)c2)CCCC1	i	8.0*	3	0	1	1	-2	0
C=CCOc1ccc(/C=N/NC(=O)C(=O)Nc2ccccn2)cc1OC	i	6.5*	0	-1	6	2	14*	-1
Cc1nn(Cc2c(Cl)cccc2Cl)c(C)c1NC(=O)c1cnn2c(C(F)F)cc(-c3ccccc3)nc12	i	12*	2	1	1	3	-2	0
CC(NC(=O)C(=O)c1cn(CC(=O)N2CCOCC2)c2ccccc12)c1ccccc1 (stereo not drawn)	i	18*	5	1	-2	-4	-4	1
COc1ccccc1CN1CCC(CNS(=O)(=O)c2cc(-c3cc(C)no3)ccc2OC)CC1	i	12*	1	0	1	-6	1	0
CCN(CC)c1ncnc2c1ncn2[C@H]1CN(Cc2ccncc2)C[C@@H](CO)O1	i	7.7*	4	-1	-1	-4	-3	0
CCOC(=O)N1CCN(CCC(=O)Nc2cccc(Br)c2)CC1	i	6.2*!	2	0	-2	-9	0	1
CCC[C@H]1[C@@H](NCc2ccccc2)CC[C@@]23CCCN2C(=O)CCC[C@@H]13	/	/	5	/	1	-6	/	/
CCCCCCSc1ccc(-c2nc3ccc(Cl)cn3c2NCCCC)cc1OC	/	-2	-2	-17	-1	4	/	/
Cc1ccc(OCCNC(=O)Cn2cnc3c(=O)n(C)c(=O)n(C)c32)cc1C	i	10*	5	1	-1	2	0	-3
Cc1cccc(C)c1OCc1cn(CC(=O)c2ccc(O)cc2)nn1	i	1	9	-1	19	9	/	/
CC(C)(C)c1csc(NC(=O)Cc2ccc(S(=O)(=O)N3CCOCC3)s2)n1	i	-4	1	0	76*	-2	/	/
CCN1CCN(c2nc3c(C)cccn3c(=O)c2C=C(C#N)C#N)CC1	i	-4	4	6	-3	-9	/	/
Cn1c(=O)oc2cc(S(=O)(=O)N3CCCC(C(=O)Nc4nccs4)C3)ccc21 (stereo not drawn)	i	11*	0	0	-1	6	1	-1
C[C@H](CO)N1C[C@H](C)[C@@H](CN(C)Cc2ccncc2)Oc2c(NC(=O)c3ccncc3)cccc2C1=O	i	9.3*	2	0	0	-2	9.5*	0
SMILES	Neddylation inh	Rin1 Abl inh	LEDGF integ inh	proKLK7 act	UHRF1 MBD2 ctr	MBD2 inh	Rin1-Abl confirm	GFP quench-1	others
Cc1cc(C(=O)Nc2c[nH]c(=O)[nH]c2=O)ccc1[N+](=O)[O-]	i	10*	1	0	2	-3	-1	-1
N#C/C(=C\c1c(N2CCC(C(N)=O)CC2)nc2ccccn2c1=O)C(=O)NC1CCCCC1	i	-8	2	0	-6	-8	/	/
O=C1NC(=S)NC(=O)C1=Cc1ccccc1C(=O)O	i	1	0	0	-1	-1	/	/
c1ccc(CCNc2nc(-c3ccccn3)cs2)cc1	i	0	7	0	-2	2	/	/
COc1cccc(-c2cn3nc(C)c(C)nc3n2)c1	i	-1	2	2	-3	-1	/	/
C=CCN(CC=C)Cc1cc(=O)oc2ccc3ccccc3c12	i	3	4	-4	-4	4	/	/
CC(=O)N(C)C1=C(O)c2ccccc2C(=O)C1=O	i	2	1	-1	-10	-6	/	/
CC(C)(C)OC(=O)N1CCC(C(=O)Nc2cccc(C(=O)N3CCOCC3)c2)CC1	i	0	2	1	-1	0	/	/
Cc1ccccc1C(=O)NC1CCN(Cc2ccccc2)CC1	i	0	-5	0	-1	3	/	/
Cc1ccc(/C=N/NC(=O)Cc2c(F)cccc2Cl)s1	i	-3	3	1	-1	1	/	/
O=C(OCCCN=C1NS(=O)(=O)c2ccccc21)C1CC(=O)N(c2ccc(Cl)cc2)C1 (stereo not drawn)	i	0	3	0	6	-1	/	/
O=C(Nc1ccn(CCCN2CCN(Cc3ccc(F)cc3)CC2)c(=O)n1)OCc1ccccc1	i	19*	2	0	1	0	19*	0	GFP quench dose=>68
COC(=O)CN1C(=O)[C@@H]2[C@H](C1=O)[C@@H]1CC(C(=O)OC)=C[C@@H](C(=O)OC)[C@@H]3C1=C(C(=O)[C@@]3(C)NC(=O)c1ccccc1)[C@@H]2C	i	14*	0	0	0	-5	4	1
